Reference: the supplement of paper PMC11417369
The full ranking holds about 25,000 sequences; the median of “ln(normalized median fluorescence intensity)” is about 9.3, and the highest 2% start at about 10. The entries come from a sample that favours the highest values as a whole.

Tested on: PF3D7_0420300 AP2 domain 1 (GST-tagged)
Experiment: gcPBM binding intensity (ln(normalized median fluorescence intensity)); higher = stronger DNA binding
Outline: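 The binding buffer was 1× PBS containing 1% milk, 0.2 mg/ml BSA, 0.5% salmon testes DNA and 0.03% Triton X-100. In it, GST-tagged P. falciparum DNA-binding domains expressed in E. coli were applied for 1 h to an Agilent 4 × 180k array of primer-extended double-stranded 36-bp intergenic genomic probes plus negative controls. Binding intensity, read with Alexa488 anti-GST antibody and a 488 nm scan, is the highest Masliner-normalised natural-log median intensity across replicate spots of either probe orientation.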

Sequence	gcPBM binding intensity (ln)
TTTTTTTTTTTTTTTGGTACACATTTTGGTTAATGG [XGTACX_site5109]	9.06
TGCAAAAAATTCCACACACACACACCCATATAAATA [CACACA_site1230]	10
CACTAAAATGGACACACACACACACCGATATATATA [CACACA_site6139]	10.2
GTAGAAAGAAAAATTAGTACTTAAATATTATAAAAA [XGTACX_site8458]	9.11
AGCCATTAATTCTCTACACACCTTTATGTTATTTAG [CACACA_site3635]	9.71
TATACACCCAGACACACACACACACCCAAAAAAAAA [CACACA_site497]	10
AAGCATACATCAAGCACACACACACCCACAGAGACA [CACACA_site4362]	9.89
AAAATTGTTATTTTATGTACTTATATTTATTTATTT [XGTACX_site3478]	9.53
GATATGAATATAGGTTGTACTATATATAAAGTATGT [XGTACX_site1877]	9.35
GTGTTTTTATGTGAATGTACATATTTACTATCACAC [XGTACX_site2388]	9.56
TATTCCCCCAAACACACACACACACCCACATACCAC [CACACA_site2304]	10.3
TATATATATGTATATGTGCACAGTTTTCTTATTAAA [GTGCAC_site9990]	9.24
TTAATATAAGCAAATACACACACACCGATATATATA [CACACA_site9269]	10.2
ATAAAATATTTTTGAACATGCAGGTAAAAAATAAAA [TGCATGCA_site1019]	9.27
TTTTTAATAACACTTTTGAAAAATAAAATAAAATAA [CACACA_negctrl_site821]	8.8
AAATTATAAATACCTACACACTTATCAAAATAAATT [CACACA_site5280]	9.56
GTACATATAAATATTACACACATTTTCATTTTTAAC [CACACA_site1986]	9.56
TAATATAACAAAAAAATAAAATAAAATAAAAAATAA [CACACA_negctrl_site109]	9.35
TGTAGTCTGGAGAAAAGTACATAGTATCTGGTAGCT [XGTACX_site2031]	9.32
TAAATATATATATACACACACATACACAAAAAAAAA [CACACA_site3580]	10.1
TAAAAAAAAACAGAAACACACATTATTCATATATAT [CACACA_site2049]	9.77
CCACTGTATGAATGCACACATTCATAGAATTGCTAT [CACACA_site2676]	9.24
ATAATCCACAAGCACACACACACACCCATATATATA [CACACA_site1268]	10.2

Sequence	gcPBM binding intensity (ln)
AAAGAAAGAAAGAATACACACACACCGATATATATA [CACACA_site9246]	10.2
AAAAAATAATTGAAGTGTACGTACAATGATTTTACT [XGTACX_site7663]	9.35
AAAAAAAAAAAACACACACACACATACCCATACATA [CACACA_site5575]	10.1
CACGCATATATACATACATGCATATATACATCCATG [TGCATGCA_site667]	9.27
ATTACATTTTTGTTTTGTACATATATTTTATAAACA [XGTACX_site494]	9.34
TTTTATATATATTATACACACAAGGAAAAAAAAAAA [CACACA_site3677]	9.53
TACACCCATGGACACACACACACGCATAAAAAAAAA [CACACA_site4933]	9.93
TATATACGCAAACACACACACACATACACCCACATA [CACACA_site1724]	10.2
TATATATATATATATACACACATATATATATTTATA [CACACA_site627]	9.39
GTAAAATTTACATAGAGTACTTATATTTTTTTCTGC [XGTACX_site3414]	8.96
TATACACATATATAAACACACAAAAAAAAAAAAAAA [CACACA_site7041]	9.38
ATGTATATGCAAACATGTACATATATAAACATATAT [XGTACX_site4159]	9.16
ACCCATATAATATATACACACATATATATATATATA [CACACA_site4731]	9.52
ATTCATTCATATGTTACACACACACCGACACATAAA [CACACA_site5749]	10
CTTGTATATAAACACACACACACTTTCTTTTTTTAA [CACACA_site8602]	9.91
ATTTATTTATATAATACACACAAATATCTTAATGAA [CACACA_site6064]	9.39
ATACATATATATAGGTGTACATATAATATATATATA [XGTACX_site2228]	9.35
CAAAAACATACCTACACACACAATATGTATAAATAA [CACACA_site7617]	10
AAATAATTTGTTGACACACACACACCCATACATATA [CACACA_site2285]	10.2
ATTAAACCGTGGGAGCACACACACACACACACACAT [TGCATGCA_negctrl_site72]	10.8
TATGAAATATTTATACACAGAACTTCATAATTTTCA [TGCATGCA_negctrl_site509]	9.04
AAAAAAAAAAAAAAAACACACATACACGCACGCACA [CACACA_site7569]	9.72
CATACTCACCAACACACACACACACCCATATAGAAT [CACACA_site592]	10.2

Sequence	gcPBM binding intensity (ln)
TACACGCATGGACACACACACACACCCATATATATA [CACACA_site4522]	10.2
AATTTTTTTTTTTTTTTTTTTTATATATGTGTGTGT [XGTACX_negctrl_site129]	9.74
AGCTATTAATTTATTACATGCAAGATTAAAAGACTA [TGCATGCA_site281]	8.99
CATTTATTTTTGTTCTGTACATAAAGATGAACAAAA [XGTACX_site6797]	8.81
AAAAAAAAAAAAAACACACACACACGCATAAATATA [CACACA_site6217]	10.1
AAAAAAAAAATATACACACACACATACCCATAAATA [CACACA_site5981]	9.99
TATTTATTAAAACACACACACACACCCACAAAATAA [CACACA_site241]	10.1
TCTCATAGTAAACACACACACACACCCACATATATA [CACACA_site5034]	10.3
CACCCATAAATATACACACGCACAACACAAAATAAA [CACACA_site2903]	9.73
TAAATTAAAAAAAATACACACACACCGACACATATA [CACACA_site9084]	10
ATCTATAAATTTCCACGTACATATATATATATATAT [XGTACX_site4502]	9.32
ATACTAAATGAACACACACACATATAGATTTATAAC [CACACA_site6200]	10.2
CATACACCCAGACACACACACATATATATATATATA [CACACA_site634]	9.94
TAATTTTCTTTTTATCGTTTTTTTTTTTTTTTTTTT [XGTACX_negctrl_site432]	9.02
TAGTTATCACATTGCACACACATTTCCTTTTACATT [CACACA_site7589]	10
TATATATATATATATACACACACACTAATAAAAAAA [CACACA_site8426]	10
TAAATTAAAAGACACACACACAAAAAAAAAAAAAAA [CACACA_site7131]	9.66
TATGCACCCAGACACACACACACAACTAAAAAATAA [CACACA_site2567]	9.96
AAACCGTGGGAGCACACACACACACGCGCACATATA [CACACA_site6288]	10.1
CAAATAAATATTAAAAGTACACACAGATACACTAAT [XGTACX_site3749]	9.88
TATATATAGAAACACACACACACATATATATATATA [CACACA_site4116]	9.96
TATAAAAATAAAAAAAGTACACATAAAAATATATAT [XGTACX_site5189]	9.62
ATTTCATACAGACACACACACAAACAAACATATATA [CACACA_site979]	10.1

Sequence	gcPBM binding intensity (ln)
TGTATAATAAGGAAGAGTACAAGTAAATACACACAT [XGTACX_site2084]	9.87
ATTACATTAATAAGAGTGCATTATATAAGTTTTATG	9.2
GTACCTATTTCATACACACACACACGCAAACAAACA [CACACA_site6590]	10.3
TTCTTAAATGTAAATGTATATGTATTAAAAAGAGAA [TGCATGCA_negctrl_site597]	9.1
TATACAGATAAATACACACACACATATATATATATA [CACACA_site4845]	10
TTTTAAGAATAAAATTGTACACATACATGTGTTCGC [XGTACX_site438]	9.09
TATATACATATATACACACACATATATATATATATA [CACACA_site2805]	9.6
ATCGTTATATAATGTTGTACTTGTTATATATATATA [XGTACX_site7582]	9.7
ATTTTTATTTTATATACACACAATAATAATATAATA [CACACA_site4015]	9.39
AAAAAAATACAAATATGTACACATATATATTTAAAA [XGTACX_site4729]	9
AAAAATTATAGAAAAGTGCAATACATGTTACACCAT	9.28
TTTTGTTATATTCAATATTTATATATTATAAATATA [CACACA_negctrl_site1705]	9.11
ACATCAAGCAGACACACACACACACCCACCCACCGA [CACACA_site371]	10.2
TTCATTCATTTTATTACACACAAAAAAAAAAAAAAA [CACACA_site3680]	9.07
TATTGCCCTTGACACACACACATATAAATAAATATA [CACACA_site7220]	9.84
ATGTGTATAATTAAATGTACATATATATATATATAT [XGTACX_site829]	9.52
CATATACATACACATACACACATACACCCATACACA [CACACA_site8514]	9.77
AAGACACAAAAACACACACACATACATACATACATA [CACACA_site454]	9.91
AATACAATTTATAACACACACACAATAATACATATA [CACACA_site1252]	10.2
TCAAGAGTTATATAAACACACATACATACAGACATA [CACACA_site6998]	9.6
